Experimental data taken from PubChem BioAssay (NCATS).
Records with an inconclusive call do not appear. Calls of active or inactive are those of the source. Calls come from the whole dose curve; as a rule, active = well fitted curve in the direction sought with a large enough effect; inconclusive = small, poorly fitted or top-dose-only effect, or another doubt; inactive = no such curve, though single readings can be large; an effect the other way counts as inactive or inconclusive.

Assays:
[1] = biological target: Calcium and integrin-binding protein 1 (Homo sapiens) (UniProt Q99828); assay: Primary qHTS for Identification of Calcium Integrin Binding Protein 1 (CIB1) Competitor (AID 1508620); details: CIB1-GST / FITC-alphaIIb peptide fluorescence polarization; series mostly up to 57.7 µM;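 note: GST tagged CIB1 binding a fluorescein labelled alphaIIb integrin peptide tracer; top concentration of the series differs between compounds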
Calcium and integrin-binding protein 1 (Homo sapiens), sequence (Q99828 whole entry, looked up): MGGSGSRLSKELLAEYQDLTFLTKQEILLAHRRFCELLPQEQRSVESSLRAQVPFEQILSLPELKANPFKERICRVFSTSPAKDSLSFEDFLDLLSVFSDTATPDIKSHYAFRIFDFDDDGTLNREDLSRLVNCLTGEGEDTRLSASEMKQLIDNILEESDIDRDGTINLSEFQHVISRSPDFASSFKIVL
In short: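 CIB1-GST (1 uM final) and compound incubated 15 min at room temperature before adding FITC-alphaIIb peptide tracer (100 nM final). Competition for binding read by fluorescence polarization (ex 480, em 540) after another 15 min at room temperature.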

[2] = Primary qHTS for inhibitors of nuclear receptor binding SET domain protein 2 (NSD2) in an isogenic RCH-ACV NSD2 p.E1099K mutant (9B) (AID 1645876); details: RCH-ACV NSD2 E1099K (9B) viability, CellTiter-Glo, 72 h; series mostly up to 44.9 µM; note: nearly all actives have a fitted effect of over 70% in size
[3] = Primary qHTS for inhibitors of nuclear receptor binding SET domain protein 2 (NSD2) in an RCH-ACV wild type WT cells (2C) (AID 1645877); details: RCH-ACV (leukaemia line) NSD2 WT (2C) viability, CellTiter-Glo, 72 h; series mostly up to 44.9 µM; note: nearly all actives have a fitted effect of over 70% in size
% is set by controls: 0 for no effect and ±100 for the full control effect.

C/C(=C\C1CCC(C)C2CCC3(C)OC123)C(=O)O (stereo not drawn)
inactive: Potency [1] | Potency [2] | Potency [3]

CN(C)CC(c1ccc(O)cc1)C1(O)CCCCC1 (stereo not drawn)
inactive: Potency [1] | Potency [2] | Potency [3]

CC/C=C/C(O)C(O)C1=C(C)C(=O)C2(O1)C(=O)NC(OC)(C(=O)c1ccccc1)C2O (stereo not drawn)
inactive: Potency [1] | Potency [2] | Potency [3]

CCC1OC(=O)C(C)CC(C)C(=O)/C(C)=C/C(C)C(=O)/C=C/C1(C)O (stereo not drawn)
inactive: Potency [1] | Potency [2] | Potency [3]

CC[C@H]1OC(=O)[C@H](C)[C@@H](O[C@H]2C[C@@](C)(OC)[C@@H](O)[C@H](C)O2)C(C)[C@@H](O[C@@H]2O[C@H](C)C[C@H](N(C)C)[C@H]2O)[C@](C)(O)C[C@@H](C)CN(C)[C@H](C)[C@@H](O)[C@]1(C)O (stereo partly drawn)
inactive: Potency [1] | Potency [2] | Potency [3]

Cn1cc(Nc2cnccc2C(=O)O)c2cccnc21
inactive: Potency [1] | Potency [2] | Potency [3]

C=C[C@H]1[C@H](O[C@@H]2O[C@H](CO)[C@@H](O)[C@H](O)[C@H]2O)OC=C2C(=O)N3Cc4c([nH]c5ccccc5c4=O)[C@@H]3C[C@H]21
inactive: Potency [1] | Potency [2] | Potency [3]

CSCC1OC(n2cnc3c(N)ncnc32)C(O)C1O (stereo not drawn)
inactive: Potency [1] | Potency [2] | Potency [3]

NC(=O)NCCCC(NC(=O)Cc1ccccc1)C(=O)O (stereo not drawn)
inactive: Potency [1] | Potency [2] | Potency [3]

CC(C)C[C@H](NC(=O)[C@@H]1O[C@H]1C(=O)O)C(=O)NCCCCN=C(N)N
inactive: Potency [1] | Potency [2] | Potency [3]

O=C(OCc1ccccc1O[C@@H]1O[C@H](CO)[C@@H](O)[C@H](O)[C@H]1O)C1(O)C=CCCC1O (stereo partly drawn)
inactive: Potency [1] | Potency [2] | Potency [3]

CC1=C(C)C(=O)OC(C(C)C2C(O)CC3C4C5OC5C5(O)CC(OC6OC(CO)C(OC7OC(C)C(O)C(O)C7O)C(O)C6O)CC(O)C5(C)C4CCC32C)C1 (stereo not drawn)
inactive: Potency [1] | Potency [2] | Potency [3]

Nc1nc2c(nc(Sc3ccc(Cl)cc3)n2[C@@H]2O[C@@H]3COP(=O)(O)O[C@H]3[C@H]2O)c(=O)[nH]1
inactive: Potency [1] | Potency [2] | Potency [3]

CC1(C)OC(=O)C=C[C@@]2(C)C1CC(=O)[C@]1(C)C2CC[C@@]2(C)[C@H](c3ccoc3)OC(=O)[C@H]3O[C@]321 (stereo partly drawn)
inactive: Potency [1] | Potency [2] | Potency [3]

CC(=O)OC1C(O)C(C)(O)C(/C=C/C(=O)O)C2(C)CCCC(C)(C)C12 (stereo not drawn)
inactive: Potency [1] | Potency [2] | Potency [3]

C=C1CC[C@H]2[C@@](C)(CCC(OC3OC(CO)C(O)C(O)C3O)[C@@]2(C)CO)C1C(=O)CC1=CCOC1=O (stereo partly drawn)
inactive: Potency [1] | Potency [2] | Potency [3]

COc1cc(C)c(C(=O)O[C@@H]2[C@H](O)[C@@H](CO)O[C@H]2n2ccc(=O)[nH]c2=O)c(OC)c1
inactive: Potency [1] | Potency [2] | Potency [3]

C/C=C/C=C/C=C/C(=O)N(C)C(C(=O)NC(C)C(=O)N1CCCC1C(N)=O)C(C)C (stereo not drawn)
inactive: Potency [1] | Potency [2] | Potency [3]

C[C@@H]1C(=O)O[C@H]2[C@H]1CC[C@@]1(C)C(=O)C=C[C@@](C)(O)[C@H]21
inactive: Potency [1] | Potency [2] | Potency [3]

C[C@@H]1O[C@@H](O[C@H]2[C@H](O)[C@@H](O)[C@H](OC[C@H]3O[C@@H](OC(=O)[C@]45CCC(C)(C)C[C@H]4C4=CCC6[C@@]7(C)C[C@@H](O)[C@H](O)[C@@](C)(CO)C7[C@H](O)C[C@@]6(C)[C@]4(C)CC5)[C@H](O)[C@@H](O)[C@@H]3O)O[C@@H]2CO)[C@H](O)[C@H](O)[C@H]1O (stereo partly drawn)
inactive: Potency [1] | outcome [2] inactive [at 9.23 µM] | activity change, negative = cell killing [3] 0.947% [at 9.23 µM]

C=C1C(=O)O[C@@H]2CC(C)=C([C@@H](C)CCCOC(C)=O)[C@@H](O)[C@H]12
inactive: Potency [1] | Potency [2] | Potency [3]

C/C(=C\CCC(C)CCO)C(=O)OC[C@H]1O[C@@H](O[C@@H]2OC=C(C(=O)O)[C@H]3CC[C@](C)(O)[C@@H]23)C(O)[C@@H](O)C1O (stereo partly drawn)
inactive: Potency [1] | Potency [2] | Potency [3]

COc1cncc(C#Cc2ccccn2)c1
inactive: Potency [1] | Potency [2] | Potency [3]

CC(=O)OCC1OC(O[C@H]2CC[C@@]3(C)C(CC[C@]4(C)C3CC=C3[C@@H]5CC(C)(C)CC[C@]5(C(=O)O)CC[C@]34C)[C@]2(C)CO)C(O)C(O)C1OC1OC(C)C(O)C(OC2OCC(O)C(O)C2O)C1O (stereo partly drawn)
inactive: Potency [1] | activity change, negative = viability loss [2] -15.5% [at 9.23 µM] | activity change, negative = cell killing [3] -24% [at 9.23 µM]

CC1=COC(OC2OC(CO)C(O)C(O)C2O)C2C(CO)CC(OC(=O)/C=C/c3ccc(O)cc3)C12 (stereo not drawn)
inactive: Potency [1] | Potency [2] | Potency [3]

O=C(OC[C@H]1O[C@@H](Oc2ccccc2CO)[C@H](O)[C@@H](O)[C@@H]1O)c1ccccc1
inactive: Potency [1] | Potency [2] | Potency [3]

CC(C)=CCC[C@@](C)(O)[C@H]1CC[C@]2(C)[C@@H]1[C@H](O)CC1[C@@]3(C)CC[C@H](O[C@@H]4O[C@H](CO)[C@@H](O)[C@H](O)[C@H]4O[C@@H]4O[C@H](CO)[C@@H](O)[C@H](O)[C@H]4O)C(C)(C)[C@@H]3CC[C@]12C (stereo partly drawn)
inactive: Potency [1] | Potency [2] | Potency [3]

C#CCCCn1cc(-c2cccc3c2N[C@@H](C)CC(=O)N3)cn1
inactive: Potency [1] | Potency [2] | Potency [3]

CC1(C)CC[C@]2(C(=O)O[C@@H]3O[C@H](CO)[C@@H](O)[C@H](O)[C@H]3O)CC[C@]3(C)C(=CCC4[C@@]5(C)C[C@H](O)[C@H](O[C@@H]6O[C@H](C(=O)O)[C@@H](O)[C@H](O)[C@H]6O)[C@@](C)(CO)C5CC[C@]43C)C2C1 (stereo partly drawn)
inactive: activity change, negative = inhibition [1] 0.901% [at 12.4 µM] | activity change, negative = viability loss [2] -12.9% [at 9.23 µM] | activity change, negative = cell killing [3] -7.01% [at 9.23 µM]

OC[C@@]1(O)CO[C@H](OC[C@H]2O[C@@H](OC(CCCCc3ccc(O)cc3)CCc3ccc(O)cc3)[C@H](O)[C@@H](O)[C@@H]2O)[C@@H]1O (stereo partly drawn)
inactive: Potency [1] | Potency [2] | Potency [3]

N#CC1C(=O)N=C(c2cc(Cl)ccc2O)C=C1c1cc(OCc2ccccc2)cc(OCc2ccccc2)c1 (stereo not drawn)
inactive: Potency [1] | Potency [2] | Potency [3]
